KAT2A inh = GCN5L2 (KAT2A) acetyltransferase inhibition. Potency, µM (titrated, usually from 58.9 µM), most hits filed as inhibitors. Q92830. GCN5L2 HAT assay, ThioGlo1 CoA-SH fluorescence. 0.21% of 390,000 active
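Titration-based screen in which CoA formation is detected via maleimide probe ThioGlo1 (50uM) turning fluorescent on thiol reaction; substrates H3(1-25) 75uM and acetyl-CoA 70uM, GCN5L2 20nM, 20 min incubation at room temperature.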
12-LOX inh = ALOX12 (human) lipoxygenase inhibition | purified 12hLO, xylenol orange hydroperoxide absorbance | Potency, µM (series often up to 108 µM), most hits filed as inhibitors | 1.1% of 580,000 active
Target sequence (P18054 whole entry, looked up): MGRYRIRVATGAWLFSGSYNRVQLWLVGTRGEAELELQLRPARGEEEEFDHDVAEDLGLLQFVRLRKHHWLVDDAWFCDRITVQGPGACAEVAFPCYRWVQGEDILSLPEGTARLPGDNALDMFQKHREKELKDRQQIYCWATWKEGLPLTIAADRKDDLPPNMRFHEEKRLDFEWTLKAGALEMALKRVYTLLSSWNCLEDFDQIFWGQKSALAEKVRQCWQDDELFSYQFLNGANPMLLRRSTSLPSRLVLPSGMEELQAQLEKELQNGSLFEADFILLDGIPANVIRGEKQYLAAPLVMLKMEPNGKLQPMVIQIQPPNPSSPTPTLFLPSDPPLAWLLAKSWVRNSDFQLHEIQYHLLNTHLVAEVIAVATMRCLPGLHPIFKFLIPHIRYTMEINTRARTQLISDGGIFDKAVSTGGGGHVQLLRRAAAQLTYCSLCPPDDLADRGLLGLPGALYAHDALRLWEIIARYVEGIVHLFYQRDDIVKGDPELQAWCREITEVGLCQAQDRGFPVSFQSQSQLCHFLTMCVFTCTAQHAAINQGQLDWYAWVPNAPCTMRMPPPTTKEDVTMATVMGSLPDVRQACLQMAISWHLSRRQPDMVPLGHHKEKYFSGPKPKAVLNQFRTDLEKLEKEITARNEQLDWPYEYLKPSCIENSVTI
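Purified human 12hLO (150 nM final) in 25 mM Hepes, 0.01% Triton X-100, pH 7.0 was preincubated 15 min at room temperature with compound. Then 40 uM arachidonic acid was added, 30 min. Hydroperoxide was read by Fe-XO absorbance ratio 573/405 nm.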
PLK1 PBD inh = blocks phosphopeptide binding to human PLK1 polo-box domain; 2.8% of 360,000 active; Potency, µM, hits mostly inhibitors; P53350; Plk1 PBD binding of FITC phosphopeptide, fluorescence polarization; also: series mostly up to about 57 µM; nearly all actives have a fitted effect of over 65% in size
VDR inhibitor = vitamin D3 receptor (human) inhibition; P11473; VDR-SRC2-3 peptide fluorescence polarization, 2 h; Potency, µM, most hits filed as inhibitors; 0.93% of 400,000 active
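The screen uses fluorescence polarization to detect compounds that interfere with recruitment of the SRC2-3 coactivator peptide to VDR; plates are read after 2 h at room temperature.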
A number is an active result; [ ] = dose if it differs, or a comment. Only some compounds are listed: those with a hit (about 3% of all), similar ones and a draw of the others. Calls follow the shape of the dose curve; as a rule, active = well fitted curve in the direction sought with a large enough effect; inconclusive = small, poorly fitted or top-dose-only effect, or another doubt; inactive = no such curve, though single readings can be large; an effect the other way counts as inactive or inconclusive.

Results for O=C(O)c1cccc(NCc2ccc(Cl)cc2Cl)c1 ?
12-LOX inh: inactive

Results for COc1ccc(/C=N\NC(=O)C2C(=O)NCC2c2ccccc2)cc1O (stereo not given) ?
KAT2A inh: inactive; 12-LOX inh: inactive; PLK1 PBD inh: 3µM; VDR inhibitor: inconclusive

Results for CC(C)N(C(=O)COc1ncnc2ccccc12)c1ccccc1 ?
12-LOX inh: inactive

Results for c1ccc2c(c1)Cc1cc(-n3cccc3)ccc1-2 ?
12-LOX inh: inactive

Results for COc1ccc(-n2sc3c(c2=S)-c2cc(OC)ccc2NC3(C)C)cc1 ?
KAT2A inh: inactive; 12-LOX inh: inactive; PLK1 PBD inh: 24µM; VDR inhibitor: inactive

Results for C=CCc1cc(/C=C/c2nc(O)c([N+](=O)[O-])c(=O)[nH]2)cc(OC)c1O ?
KAT2A inh: inactive; 12-LOX inh: 39.8µM; PLK1 PBD inh: inactive; VDR inhibitor: 79.4µM

Results for Cc1cccc(-c2nsc(SCC(=O)NCC3CCCO3)n2)c1 (stereo not given) ?
KAT2A inh: inactive; 12-LOX inh: inactive; PLK1 PBD inh: 8.4µM; VDR inhibitor: inactive

Results for CN1c2ccccc2-c2nc(SCC(=O)Nc3ccccc3Br)ncc2S1(=O)=O ?
12-LOX inh: inactive

What do the screens show for `CCOC(=O)C(C)Sc1nc2c(c(=O)[nH]c(=O)n2C)n1C/C=C(/C)Cl` (stereo not given)?
KAT2A inh: inactive; 12-LOX inh: inconclusive; PLK1 PBD inh: 12µM; VDR inhibitor: inconclusive

Results for CC(=O)Nc1ccc(-c2csc(NC3CC3)n2)c(F)c1 ?
12-LOX inh: 14.1µM

What do the screens show for `O=C(Cn1c(=O)sc2ccccc21)NCc1ccccn1`?
KAT2A inh: inactive; 12-LOX inh: inactive; PLK1 PBD inh: 21µM; VDR inhibitor: inactive

Results for CCOC(=O)c1cccn1C1C(=O)N(Cc2ccc(Cl)nc2)c2c(F)cccc21 (stereo not given) ?
12-LOX inh: 56µM

How did COc1ccc(OCc2nn3c(Cn4cnc5ccccc54)nnc3s2)cc1 do in these assays?
KAT2A inh: inactive; 12-LOX inh: inactive; PLK1 PBD inh: 15µM; VDR inhibitor: inactive

What do the screens show for `CC(c1c(F)cccc1F)n1cnc2c1c(=O)n(C)c(=O)n2C` (stereo not given)?
12-LOX inh: inactive

Results for Cc1cccc(Nc2nnc(SCC(=O)c3ccc(O)cc3O)s2)c1 ?
KAT2A inh: inactive; 12-LOX inh: inconclusive; PLK1 PBD inh: inactive; VDR inhibitor: inactive

How did O=C(c1cc(-c2ccco2)nn1-c1cccc(Cl)c1)N1CCCCC1 do in these assays?
KAT2A inh: inactive; 12-LOX inh: inconclusive; PLK1 PBD inh: 27µM; VDR inhibitor: inconclusive

Results for CC(NC(=O)C(=O)c1c[nH]c2ccccc12)c1ccccc1 (stereo not given) ?
12-LOX inh: inactive

How did CCOC(=O)CCNCc1ccc(OC)c(OC)c1 do in these assays?
KAT2A inh: inactive; 12-LOX inh: inactive; PLK1 PBD inh: 23.8µM; VDR inhibitor: inconclusive

What do the screens show for `CCOC(=O)/C(C#N)=C\c1ccc(OC)c(OC)c1`?
KAT2A inh: inactive; 12-LOX inh: inactive; PLK1 PBD inh: inactive; VDR inhibitor: inactive

Results for CC(C)(C)C(=O)N(Cc1ccc2cc[nH]c2c1)C1CC1 ?
12-LOX inh: inactive

What do the screens show for `O=C(Nc1ccc2nc3n(c(=O)c2c1)CCCCC3)C(=O)Nc1ccccc1F`?
KAT2A inh: inactive; 12-LOX inh: inactive; VDR inhibitor: inactive

Results for CN1CCN(c2ccc(NC(=O)c3ccccc3Cl)nc2)CC1 ?
12-LOX inh: inactive

How did CCNC(=O)Nc1ccc(-n2nc(C)c(C(=O)OCC)c2C)nc1 do in these assays?
KAT2A inh: inactive; 12-LOX inh: inactive; PLK1 PBD inh: 15µM; VDR inhibitor: inactive

Results for CCCC(C)C(=O)NCc1cccs1 (stereo not given) ?
12-LOX inh: inactive

Results for Cc1nn(CCC(=O)Nc2cccc(Cl)c2)c(=O)c(C#N)c1C ?
12-LOX inh: inactive

How did CCOc1cccc(/C=N/NS(=O)(=O)c2ccc(C)c([N+](=O)[O-])c2)c1O do in these assays?
KAT2A inh: inactive; 12-LOX inh: inactive; PLK1 PBD inh: 29.9µM; VDR inhibitor: inactive

How did COc1ccc2c(CCNC(N)=S)c[nH]c2c1 do in these assays?
KAT2A inh: inactive; 12-LOX inh: inactive; PLK1 PBD inh: 19µM; VDR inhibitor: inconclusive

How did CN1CCc2c(sc3c2C(=O)NC(c2ccccn2)N3)C1 (stereo not given) do in these assays?
KAT2A inh: inactive; 12-LOX inh: inactive; PLK1 PBD inh: inconclusive; VDR inhibitor: 25.1µM

How did CC1=NN(c2ccccc2)C(=O)/C1=C/c1cccc(C)c1 do in these assays?
KAT2A inh: inactive; 12-LOX inh: inactive; PLK1 PBD inh: 2.12µM; VDR inhibitor: 50.1µM

How did CCOC(=O)c1ccc(NC(=O)c2c(NC(=O)CCC(=O)O)sc3c2CCCCC3)cc1 do in these assays?
KAT2A inh: inactive; 12-LOX inh: 20µM; PLK1 PBD inh: 26.7µM; VDR inhibitor: inconclusive

How did O=C1c2ccccc2C(=O)C1Cc1cccc2ccccc12 do in these assays?
KAT2A inh: inactive[0.501 µM]; 12-LOX inh: inactive; PLK1 PBD inh: 6.7µM; VDR inhibitor: inconclusive

How did O=C(O)/C=C/c1ccccc1Br do in these assays?
12-LOX inh: inactive

Results for CN(CC(=O)Nc1ccc(Cl)cc1C(F)(F)F)C1CCc2ccccc21 (stereo not given) ?
12-LOX inh: inactive

How did CC1Cc2cc(/C=C(\C#N)c3nc4ccccc4s3)ccc2O1 (stereo not given) do in these assays?
12-LOX inh: inactive

How did COc1cc(/C=C2/C(=O)N(c3cccc(Br)c3)N=C2C)cc(OC)c1O do in these assays?
KAT2A inh: inactive; 12-LOX inh: inconclusive; PLK1 PBD inh: inconclusive; VDR inhibitor: inconclusive

How did O=C(N/N=C/C=C\c1ccco1)c1ccccn1 do in these assays?
KAT2A inh: inactive; 12-LOX inh: inactive; PLK1 PBD inh: inconclusive; VDR inhibitor: 79.4µM

How did Nc1nc(N)c(N=Nc2ccc(S(N)(=O)=O)cc2)c(=O)[nH]1 do in these assays?
KAT2A inh: inactive; 12-LOX inh: 40µM; PLK1 PBD inh: inactive; VDR inhibitor: inactive

What do the screens show for `Cn1c(SCC(=O)N2CCc3ccccc32)nnc1-c1cccc(NC(=O)c2ccccc2F)c1`?
12-LOX inh: 35.5µM

What do the screens show for `O[C@@H]1[C@@H](Cn2cc(-c3cccnc3)nn2)C[C@@H](NCc2nccs2)[C@@H]1O`?
12-LOX inh: inactive

Results for CCOC(=O)C1=C(CC)OC(N)=C(C#N)C1c1ccc(OC)c(OC)c1OC (stereo not given) ?
KAT2A inh: inactive; 12-LOX inh: inactive; PLK1 PBD inh: inactive; VDR inhibitor: inactive

What do the screens show for `COC(=O)C1C(=O)C2=C(CC1C)NC(=O)CC2c1ccccc1` (stereo not given)?
KAT2A inh: inactive; 12-LOX inh: inconclusive; PLK1 PBD inh: inactive; VDR inhibitor: inactive

What do the screens show for `Cc1nc2[nH]c(=S)[nH]c(=O)c2nc1C`?
12-LOX inh: inconclusive; PLK1 PBD inh: inactive; VDR inhibitor: inactive

Results for COc1ccc(CNC(=O)c2ncoc2-c2cccc(Cl)c2)cc1OC ?
12-LOX inh: inactive

How did O=C1NN(c2cccc(Br)c2)C(=O)/C1=C\c1ccc(N2CCOCC2)cc1 do in these assays?
KAT2A inh: inactive; PLK1 PBD inh: inconclusive; VDR inhibitor: inactive

What do the screens show for `COC(=O)C(Cc1ccccc1)NC(=O)c1ccc2c(c1)NC(=O)CS2` (stereo not given)?
12-LOX inh: inactive

What do the screens show for `S=C(NCCc1ccccc1)Nc1c(Cl)cccc1Cl`?
KAT2A inh: inactive; 12-LOX inh: inconclusive; PLK1 PBD inh: 27µM; VDR inhibitor: inactive

Results for CCCCCN1C2=NCCN2c2ccccc21 ?
KAT2A inh: inactive; 12-LOX inh: inactive; PLK1 PBD inh: 24µM; VDR inhibitor: inactive
